# Many of the other results were omitted from the sample, so hits are more common in it than they were.
# Pf Dd2 growth = blocks in vitro growth of P. falciparum Dd2. 120,000 tested, 4.3% active. P. falciparum Dd2 growth, SYBR Green, 72 h. AID 1347417. Potency, µM (highest dose often 28.9 µM), inactives show top-dose activity, negative = inhibition, hits mostly inhibitors; active means well fitted inhibition curve with a large enough effect;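 further: plate controls were DMSO vehicle for no effect and reference drug for full effect; nearly all actives have a fitted effect of over 65% in size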
#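 Readout: SYBR Green fluorescence, 485 nm excitation, 535 nm emission, after ~16 h lysis at 37C. Before that, Dd2-infected red cells (2.5% hematocrit) grew 72 h with compound, 29 uM top final concentration.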
# An asterisk follows results filed as active; i = inactive; [ ] = another dose, or the depositor's remark. Potency means the concentration at half of the fitted maximal effect.
SMILES,Pf Dd2 growth
CN(Cc1cccc(CCN)c1)Cc1cnn(-c2ccc(F)cc2)c1,10µM*
C=CCN1CC2(CCC1=O)CCN(Cc1cccc(C#N)c1)CC2,-22.8%
CCOCCn1cnc(-c2ccccc2)c1-c1ccccc1OCC(N)=O,-16.3%
O=C(c1ccc2c(c1)N(C(=O)C1CC1)CC2)N1CCCC1,i
COc1ccc(NC(=O)CSc2nc(-c3ccccc3)nc3cc(=O)[nH]n23)cc1,i
Cc1cccc(-c2noc(-c3nc(C)no3)n2)c1,22.0%
O=C(c1nnc(CNc2ccc(OC(F)(F)F)cc2)n1-c1ccccc1)N1CCC[C@@H]1CN1CCCC1,-3.8%
CC(=O)N1CCC2(CC1)CN(C(=O)NC(C)C)Cc1ccccc1O2,9.3%
O=C1Cc2c(-c3ccccc3Cl)n[nH]c2CN1Cc1ccccc1,7.1%[44.1 µM]
CN1C(=O)C(CC(=O)NCC2CCN(Cc3ccc(F)cc3)CC2)=C2CCCCC21 (stereo not drawn),5.01µM*
Cc1ccc(C)c(OCC(=O)c2ccc3c(c2)N(C(C)C(=O)N2CCCC2)C(=O)CO3)c1 (stereo not drawn),i
COc1ccc(C(=O)c2oc3ccccc3c2NC(=O)c2ccc(F)cc2)cc1,33.8%[5.79 µM]
CCN1CCCN(C(=O)c2cccnc2)CC12CCOCC2,-5.9%
O=C(NCC(O)c1ccccc1C(F)(F)F)c1cccc(-n2cnnc2)c1 (stereo not drawn),14.8%
O[C@@H]1CCN(Cc2nc(C3(O)CCN(C4CCCC4)CC3)cs2)C1,7.1%[44.1 µM]
O=C(NCc1ccc(F)cc1)c1nc(-c2ccc(Cl)cc2)c2ccccn12,10µM*
C[S+](=O)([O-])N1CC2(CCCCN2Cc2ccc(Cl)cc2)Cc2ccccc21 (stereo not drawn),-26.9%
CC(C)CNc1ccc2c(n1)C(C)(C(=O)NC1CC1)CN(Cc1ccccc1)C2 (stereo not drawn),-18.8%[44.1 µM]
CCOc1ccc(CN2CCC(N(C(=O)CC)C3CCOCC3)CC2)cc1,i
CC1(C)CN(C(=O)c2cccc(-c3ncc[nH]3)c2)CC1(C)O (stereo not drawn),-6.2%
Cc1ncccc1C(=O)NCC12CCC=C1N(C)C(=O)CC2 (stereo not drawn),-13.5%
COCCn1c(C(=O)OC)c(NC(=O)Cc2ccccc2)c2cc(NC3CCCCC3)cnc21,-12.5%
O=C(NCCCc1nc2ccccc2n1Cc1ccccc1)C1CCCCC1,-5.6%
Cc1ccn(CCC(=O)N2CCCC2C(=O)Nc2cccc(-n3cccn3)c2)n1 (stereo not drawn),-1.1%
COCc1nc(C2CCNC2)no1 (stereo not drawn),10.4%
SMILES,Pf Dd2 growth
COc1ccc(-c2nc(C3CC(=O)N(C4CCCCC4)C3)no2)cc1 (stereo not drawn),61.1%
Cc1c(Cl)cccc1NC(=O)Cn1c(=O)n(Cc2nc(-c3ccccc3)no2)c(=O)c2cc3c(cc21)OCO3,-11.6%
CC(C)CCN1CCC2(C1)C(=NC1CCCC1)NC(=O)N2c1cc(F)cc(F)c1 (stereo not drawn),8.91µM*
CCC(C)NC(=O)c1ccc2c(c1)N(Cc1cccc(Cl)c1)C(=O)c1ccccc1S2=O (stereo not drawn),-22.6%
CCN1CCN(C(=O)c2ccc(-c3nnc4ccc(NC(=O)C5CC5)cn34)cc2)CC1,0.447µM*
O=C(Nc1ccc2ncnc(N3CCCCC3)c2c1)c1cc(F)cc(F)c1,-19.9%
O=C(Cc1ccccc1F)N1CCC(c2nc3c(nnn3Cc3cccc(Cl)c3)c(=O)[nH]2)CC1,10µM*
Cn1cnc(S(=O)(=O)N2CCCN(C(=O)c3ccncc3)CCNC(=O)CC2c2ccccc2)c1 (stereo not drawn),-0.6%
Cc1cc2nc3n(c(=O)c2n1CC(=O)Nc1cccc(C#N)c1)CCC3,i
CC1(C(=O)NC2CCOCC2)CN(Cc2ccccc2)Cc2ccc(Nc3ccccc3)nc21 (stereo not drawn),-23.2%
CCOc1ccc(CNC(=O)c2cc3c(=O)n(C)c4ccccc4c3s2)cc1,12.8%
O=C(CCCc1nc(-c2ccccc2)no1)Nc1cc(C(F)(F)F)cc(C(F)(F)F)c1,-9.1%
CN1C[C@@H](NC(=O)c2ccc(F)cc2)C[C@H]1c1nc(-c2ccc(Cl)cc2)no1,i
O=C(NCCN1CCOCC1)c1ccc(-c2ccc(N3CCCCCC3)nc2)cc1,-23.0%
CCCN1CCC2(CCN(C(=O)Nc3ccc(Cl)cc3)CC2)Oc2ccccc21,-13.8%
COc1ccc(-c2nnc3n2CCN(C(=O)c2ccc(F)cc2)C3)cc1,-1.8%
Cc1cc2ncc(C(=O)NCCc3ccccc3F)cn2n1,-3.4%[44.1 µM]
COc1nc2c(cc1CNC(=O)CC1CC1)C(=O)N(C1CCCC1)C2,-16.9%
CC(C)CNC(=O)Cc1c[nH]c2ncc(-c3cnn(C)c3)cc12,i
COc1ccc(OC)c(S(=O)(=O)N2CCC(n3cnnc3C)CC2)c1,-22.6%
CC(C)(C)OC(=O)N1CCC(c2c(C(=O)NCCc3ccccc3)cnn2-c2ccc(F)cc2F)CC1,5.62µM*
O=C1CC(c2ccccc2)N(Cc2ccncc2)CCCN(C(=O)c2ccc3ncccc3c2)CCN1 (stereo not drawn),6.31µM*
O=C(NC1CCCCC1)N[C@@H]1C=C(C(=O)N[C@H]2CCCNC2=O)C[C@@H](O)[C@@H]1O,8.1%[44.1 µM]
O=C(NCc1ccccc1)[C@@H]1Cc2nc[nH]c2CN1Cc1ccc(Cl)cc1,-9.0%[44.1 µM]
COc1ccccc1CCNC(=O)C1CCN(c2nnc(C)c3c(C)n(-c4ccc(C)cc4)nc23)CC1,6.31µM*
SMILES,Pf Dd2 growth
COCCN1CC2(CCCN(C(=O)c3cc(-c4ccsc4)n[nH]3)C2)CCC1=O (stereo not drawn),-18.0%
CCCCNC(=O)C1CCc2sc(C(=O)N3CCOCC3)cc2C1 (stereo not drawn),-2.0%
COc1ccc(C(=O)Nc2ccc(-c3nnc4n3CCCCC4)cc2)cc1,11.3%
N[C@@H](Cc1cnc[nH]1)C(=O)N1CCC2(CC1)Nc1ccccc1NC2=O,3.5%
Cc1ccc(NC(=O)Cn2c(=O)n(Cc3ccc(C(=O)NCc4ccc5c(c4)OCO5)cc3)c(=O)c3ccccc32)cc1,8.91µM*
COc1ccc(CNc2oc(COc3cccc(C)c3)nc2C#N)cc1,0.4%
Cc1ccc(C)c(CN2CCC(CNC(=O)Cn3ncc4c([nH]c5ccccc54)c3=O)CC2)c1,-18.9%
COc1ccccc1N1CCN(C(=O)c2cc(S(=O)(=O)N3CCC(C)CC3)cn2C)CC1,8.91µM*
Cc1ccc(CNC(=O)c2ccc3c(c2)c(C)c(C)n3Cc2ccccc2)o1,-28.8%
COc1ccc(Cn2nnc(C(=O)Nc3cc(OC)ccc3OC)c2N)cc1,i
c1ccc(CNC[C@H]2Cn3c(-c4ccc5c(c4)OCCO5)cnc3CO2)cc1,11.2µM*
COc1cc(OC)cc(C(=O)NCC2CCCN(C(=O)C3=C(C)OCCO3)C2)c1 (stereo not drawn),-6.2%
CCOCC(=O)N1CCCn2ccnc2C1CC (stereo not drawn),13.7%

# High-throughput results as filed in PubChem.
